# HT1080NT lethal: kills 2HG-producing HT-1080-NT fibrosarcoma cells; HT-1080-NT fibrosarcoma viability, CellTiter-Glo ATP luminescence, 48 h; Potency, µM (titrated, usually from 46.1 µM), inactives show at the top dose activity, negative = less viability, usual class: cytotoxic; 360,000 tested, 1.6% active; AID 686970;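 further: NT is the 2HG producing partner of a matched IDH1 knockdown line; potency means the concentration at half of the fitted maximal effect; 0% = DMSO-treated cells and -100% = media-only wells without cells; nearly all actives have a fitted effect of over 55% in size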
#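 Read-out is CellTiter-Glo luminescence after 10 minutes at room temperature, following 48 hours' compound treatment of HT-1080-NT cells (750 cells/well, RPMI, 5% FBS, 37 degrees C).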
# TDP1 cell CPT: growth inhibition of DT40 Tdp1-/-;hTDP1 cells with camptothecin (screen for TDP1 inhibitors). chicken DT40 Tdp1-/-;hTDP1 cells + 20 nM CPT, ATP luminescence, 48 h. Potency, µM (titrated, usually from 46.2 µM), for the others: at the top dose activity change, negative = growth inhibition, most hits filed as inhibitors. 420,000 tested, 12% active. AID 686979; further: potency means the concentration at half of the fitted maximal effect; nearly all actives have a fitted effect of over 55% in size
#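 Cell growth measured by CellTiter-Glo luminescence after a minimum 48 h, 37 C compound exposure with 20 nM CPT in Tdp1-knockout DT40 cells stably expressing hTDP1, seeded 400/well; qHTS titration format.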
# DT40 TDP1 no CPT: qHTS for Inhibitors of human tyrosyl-DNA phosphodiesterase 1 (TDP1): qHTS in cells in absence of CPT; DT40 Tdp1-/- hTDP1 cells, no CPT, ATP luminescence, 48 h; Potency, µM (doses to about 46.2 µM), inactives show top-dose activity change, negative = growth inhibition, actives largely listed as inhibitors; 420,000 tested, 15% active; AID 686978, 2013; further: potency means the concentration at half of the fitted maximal effect; nearly all actives have a fitted effect of over 55% in size
#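 Chicken DT40 Tdp1-/- cells stably complemented with human TDP1 were seeded at 400 cells/well with DMSO in place of 20 nM camptothecin. After compound pinning, cells grew at least 48 hr at 37 °C; viability read by CellTiter-Glo luminescence.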
# ALOX12 inh: inhibitors of human 12S-lipoxygenase ALOX12. AID 1671190. 580,000 tested, 1.1% active. Potency, µM (highest dose often 108 µM), for the others: at the top dose activity change, negative = inhibition, hits mostly inhibitors. purified 12hLO, xylenol orange hydroperoxide absorbance; further: potency means the concentration at half of the fitted maximal effect
# Target sequence (P18054 whole entry, looked up): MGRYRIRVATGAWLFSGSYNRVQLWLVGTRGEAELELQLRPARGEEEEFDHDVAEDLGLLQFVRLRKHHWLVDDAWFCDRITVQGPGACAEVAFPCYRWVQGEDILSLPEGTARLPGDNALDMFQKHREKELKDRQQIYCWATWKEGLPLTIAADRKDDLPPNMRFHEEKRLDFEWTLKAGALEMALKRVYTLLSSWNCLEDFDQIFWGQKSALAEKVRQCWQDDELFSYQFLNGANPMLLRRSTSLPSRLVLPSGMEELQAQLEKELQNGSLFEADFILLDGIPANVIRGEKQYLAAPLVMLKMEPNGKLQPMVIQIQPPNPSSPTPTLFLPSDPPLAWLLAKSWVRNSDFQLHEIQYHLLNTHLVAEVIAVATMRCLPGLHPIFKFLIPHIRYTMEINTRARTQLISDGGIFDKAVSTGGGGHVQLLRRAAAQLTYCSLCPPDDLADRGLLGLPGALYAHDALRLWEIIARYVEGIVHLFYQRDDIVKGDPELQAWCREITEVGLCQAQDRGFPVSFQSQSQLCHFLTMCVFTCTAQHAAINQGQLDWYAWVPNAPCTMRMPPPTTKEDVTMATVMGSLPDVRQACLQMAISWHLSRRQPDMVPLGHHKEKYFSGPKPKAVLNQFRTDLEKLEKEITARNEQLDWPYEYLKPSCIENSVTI
#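 Hydroperoxide product was detected by ferrous iron/xylenol orange as the 573 to 405 nm absorbance ratio. Arachidonic acid at 40 uM (final) was turned over for 30 min at room temperature by 150 nM human 12hLO, pH 7.0 Hepes buffer, after 15 min compound preincubation.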
# HT1080 IDH1KD tx: HT-1080 IDH1 knockdown cell toxicity (counter line); HT-1080 IDH1 knockdown viability, ATP luminescence, 48 h; Potency, µM (highest dose often 46.1 µM), inactives show at the highest dose activity, negative = toxicity, usual class: cytotoxic; 360,000 tested, 2% active; AID 686971;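 further: potency means the concentration at half of the fitted maximal effect; 0% = DMSO wells and -100% = cell-free medium wells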
#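 Cytotoxicity counter-line: IDH1KD HT-1080, 48 h, CellTiter-Glo. Curves classed by r2, magnitude and activity.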
# IL-1B inflam inh: blocks inflammasome-driven IL-1 beta release | THP-1 LPS/ATP IL-1B secretion, AlphaLISA, 16 h; stronger effect = lower value | activity change, % at 57.5 µM | 360,000 tested, 4.7% active | AID 743279; in the data active means activity change below about -50%; inconclusive means mostly about -30% to -49%
#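 Secreted IL-1B measured by AlphaLISA bead assay after 16 h compound exposure of THP-1 cells; compounds (final up to 57.5 uM) added 1 h before LPS (250 ng/mL) and ATP (1.25 mM) stimulation; lower signal means less secretion.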
# * = called active by the depositor; ? = inconclusive; · = no result shown; [ ] = dose if it differs, or a comment. The entries come from a sample that favours hits as a whole. Unless noted, the call rests on the fitted dose curve; in most records, active means well fitted curve in the direction sought with a large enough effect; inconclusive means small, poorly fitted or top-dose-only effect, or another doubt; inactive means no such curve, though single readings can be large; an effect the other way counts as inactive or inconclusive. Unless noted, on the % scale 0 is the no-effect control and ±100 the full control effect.
SMILES,HT1080NT lethal,TDP1 cell CPT,DT40 TDP1 no CPT,ALOX12 inh,HT1080 IDH1KD tx,IL-1B inflam inh
COc1ccc(CNCCC(c2ccc(OC(C)C)cc2)c2ccccc2OC)cc1OC (stereo not drawn),15µM*,8.2µM*,10µM*,-65%,18µM*,·
CCC(C(=O)NCCCN1CCCCCC1)n1nc(C)c2sc3ccccc3c2c1=O (stereo not drawn),-2%,-1%,26%,-23%,-4%,0
CC(C)N(Cc1nccn1C)C(=O)c1ccc2oc(CCCc3ccccc3)nc2c1,-7%,18µM*,23µM*,15%,-7%,0
CC(=O)N(C)Cc1cccn1C,·,·,·,0%[176 µM],·,·
Cc1ccc(-c2nc3n(n2)C(CC(=O)Nc2ccc(C)cc2C)C(=O)N3)cc1 (stereo not drawn),·,·,·,-3%,·,·
c1ccc(CN2CCC(Nc3nc(-c4cccnc4)nc4ccccc34)CC2)cc1,?,18µM*,13µM*,?,21µM*,-91*
COCc1cc(C)nc(OCC(=O)N/N=C/c2ccc(C)o2)c1C#N,9%,-3%,6%,3%,4%,-6
Cn1cc(CN2C[C@H](C(=O)NCc3cccc(F)c3)C[C@H]2c2cccc(C(F)(F)F)c2)cn1,·,·,·,11%,·,·
Cc1nnc2c(NC3CCCC3)nc3ccccc3n12,-8%,-15%,?,-5%,-3%,52
COCC(=O)NC1CCC12CCN(C(=O)c1cccc(C#N)c1)CC2 (stereo not drawn),·,·,·,52%,·,·
CN1CCN(C(=O)CCN2C(=O)/C(=C/c3ccccc3Cl)SC2=S)CC1,?,16µM*,12µM*,-5%,?,-97*
O=C(c1ccco1)N1CCN(C(=O)c2cccn3c(=O)c4c5c(sc4nc23)CCCC5)CC1,-2%,?,?,4%,-2%,-25
COc1ccc(CCNc2oc(COc3ccc(Br)cc3)nc2C#N)cc1OC,-13%,18µM*,21µM*,372%,-19%,-1
CCc1ccc(NC(=O)c2cc3c(=O)n(Cc4cccs4)ccc3nc2C)cc1,·,16µM*,18µM*,-1%,·,·
Nc1cnn(Cc2ccccc2F)c1,?,?,21µM*,-8%,?,16
O=C(c1ccc(Cl)nc1)N1CCN(c2nc3ncccc3o2)CC1,·,·,·,17%,·,·
CCOC(=O)c1cc(-c2ccccc2)n(CC2CC(c3ccc(OC)cc3)=NO2)n1 (stereo not drawn),-1%,23µM*,23µM*,2%,0%,2
Fc1ccc(F)c(C2=NNC(=Nc3ccccc3F)SC2)c1,?,?,16µM*,-28%,?,-8
Cc1ccc(NC(=O)Nc2ccc3snnc3c2)cc1C,·,?,?,-7%,·,·
O=C(COc1ccc(F)cc1)NCC(=O)N1CCCCCNC(=O)CC1c1ccccc1 (stereo not drawn),·,·,·,8%,·,·
COCCn1c(C)cc(C(=O)N2CCCC(Cc3noc(C4CC4)n3)C2)c1C (stereo not drawn),·,·,·,31%,·,·
CC1Cc2ccccc2N1C(=O)c1cc2sccc2n1Cc1ccc(F)cc1 (stereo not drawn),-5%,?,16µM*,53%,-10%,-22
CCOC(=O)C1(CCCc2ccccc2)CCN(C(=O)CCN2CCCCC2=O)CC1,7%,?,16µM*,0%,-1%,-5
O=C(Nc1ccc(Cl)cc1C(F)(F)F)C(Sc1nnc(-c2cccs2)o1)c1ccccc1 (stereo not drawn),?,?,21µM*,-24%,10µM*,-12
CC(C)CCN1CCOc2cc(C(=O)Nc3cccnc3)ccc2C1,·,·,·,25%[176 µM],·,·
SMILES,HT1080NT lethal,TDP1 cell CPT,DT40 TDP1 no CPT,ALOX12 inh,HT1080 IDH1KD tx,IL-1B inflam inh
O=c1c2c(nc3c(-c4ccccc4)c[nH]n13)CCCC2,-6%,23µM*,23µM*,?,-8%,-10
COc1ccc(Nc2cc(C)c3c(O)cccc3n2)cc1,?,21µM*,10µM*,?,?,?
CCc1ccc(-n2c(=O)c3cccnc3n2CC(=O)N(CC)c2cccc(C)c2)cc1,·,23µM*,13µM*,-10%,·,·
CCOC(=O)c1c(S(=O)(=O)N2CCOCC2)nn(CC)c1C,·,·,·,-7%,·,·
Cc1cc(C(=O)N/N=C/C=C/c2ccccc2)n[nH]1,29%,-5%,-9%,39%,?,-23
Cc1ccc(Nc2ncnc3sccc23)cc1C,·,·,·,4%,·,·
CCOC(=O)c1cnc2c(Cl)cccc2c1NCCCN1CCOCC1,-11%,?,?,11%,-4%,-14
CCOc1ccccc1CNC(=O)CCn1ccc2cc(S(=O)(=O)N3CCCCC3)ccc21,-10%,16µM*,29µM*,-24%,-3%,3
COc1c(C)cc(C(O)c2ncc(-c3cccc4ccccc34)[nH]2)cc1C (stereo not drawn),?,21µM*,18µM*,-1%,?,59
O=C(Cn1c(=O)n(-c2cccc(Cl)c2)c(=O)c2sc3ccccc3c21)N1CCCC1,·,?,15µM*,?,·,·
O=C(CNC(=O)c1ccc([N+](=O)[O-])cc1)c1ccccc1,22%,1%,1%,5%,3%,-17
CCCC(C)NC(=O)COC(=O)c1nn(-c2ccccc2)cc1OC (stereo not drawn),·,·,·,-17%,·,·
CC1=C(C(=O)N2CCOCC2)CC(CC(=O)NC2CCCC2)C(=O)N1Cc1ccccc1 (stereo not drawn),3%,6%,-11%,-12%,8%,19
COc1cc(C2CC(=O)Nc3c2c(=O)nc(SC)n3C)cc(OC)c1OC (stereo not drawn),·,·,·,-14%,·,·
CCc1ccc2oc(=O)cc(CN3CCN(C)CC3)c2c1,·,·,·,21%,·,·
COc1ccc(NC(=O)c2cc(-c3ccc(F)cc3OC(C)C)n[nH]2)c(OC)c1,15%,?,?,4%,12%,-27
Cc1nc(C)c(CC(=O)Nc2nnc(C(C)C)s2)c(=O)[nH]1,·,·,·,-4%,·,·
O=C(Nc1nc2ccccc2s1)C1CCN(S(=O)(=O)c2cc([N+](=O)[O-])ccc2Cl)CC1,?,15µM*,15µM*,-13%,16µM*,-21
CC(C)N(Cc1nc(-c2ccccc2)no1)C(=O)c1ccc(Cl)cc1,-13%,18µM*,18µM*,?,-13%,-17

# Bioassay records deposited in PubChem BioAssay by National Center for Advancing Translational Sciences (NCATS).
